# Test results: the supplement of paper PMC8728848
# Only a selection was taken, and the strongest signals are over-represented in it overall.
# Tests used:
# Test in all cases: glycan array binding signal (z-score within array); higher = stronger binding
# Conditions in all cases: glycan notation: IUPAC condensed, linker removed
# [1] = molecular target: GalNAc(b1-3)Gal
# Summary of the method: (§1)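 Glycan array data were curated from 3228 arrays in the Consortium for Functional Glycomics database and kept only where the protein sequence was available. Glycan names were converted to IUPAC-condensed notation, and columns mapping to the same glycan were averaged. The binding signal is a within-array Z-score, averaged across arrays of the same protein sequence at different concentrations or buffers and across linkers. Negative Z-scores can be read as non-binding.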
# [2] = molecular target: GalNAc6S(b1-4)GlcNAc
# Summary of the method: as §1
# [3] = molecular target: Glc(b1-6)Glc
# Summary of the method: as §1
# [4] = molecular target: GlcNAc(a1-4)Gal(b1-3)GlcNAc
# Summary of the method: as §1
# [5] = molecular target: GlcNAc(b1-2)Man(a1-3)[GlcNAc(b1-2)Man(a1-6)]Man(b1-4)GlcNAc(b1-4)[Fuc(a1-6)]GlcNAc
# Summary of the method: as §1
# [6] = molecular target: GlcNAc(b1-3)Gal(b1-4)GlcNAc(b1-2)[GlcNAc(b1-3)Gal(b1-4)GlcNAc(b1-6)]Man(a1-6)[GlcNAc(b1-3)Gal(b1-4)GlcNAc(b1-2)Man(a1-3)]Man(b1-4)GlcNAc(b1-4)GlcNAc
# Summary of the method: as §1
# [7] = molecular target: GlcNAc(b1-3)Gal(b1-4)GlcNAc(b1-3)Gal(b1-4)GlcNAc(b1-2)Man(a1-3)[GlcNAc(b1-3)Gal(b1-4)GlcNAc(b1-3)Gal(b1-4)GlcNAc(b1-2)Man(a1-6)]Man(b1-4)GlcNAc(b1-4)GlcNAc
# Summary of the method: as §1
# [8] = molecular target: GlcNAc(b1-3)Gal(b1-4)GlcNAc(b1-3)Gal(b1-4)GlcNAc(b1-3)Gal(b1-4)GlcNAc(b1-2)Man(a1-3)[GlcNAc(b1-3)Gal(b1-4)GlcNAc(b1-3)Gal(b1-4)GlcNAc(b1-3)Gal(b1-4)GlcNAc(b1-2)Man(a1-6)]Man(b1-4)GlcNAc(b1-4)[Fuc(a1-6)]GlcNAc
# Summary of the method: as §1
# [9] = molecular target: GlcNAc(b1-3)Gal(b1-4)GlcNAc(b1-3)Gal(b1-4)GlcNAc(b1-3)Gal(b1-4)GlcNAc(b1-3)Gal(b1-4)GlcNAc(b1-2)Man(a1-3)[GlcNAc(b1-3)Gal(b1-4)GlcNAc(b1-3)Gal(b1-4)GlcNAc(b1-3)Gal(b1-4)GlcNAc(b1-3)Gal(b1-4)GlcNAc(b1-2)Man(a1-6)]Man(b1-4)GlcNAc(b1-4)[Fuc(a1-6)]GlcNAc
# Summary of the method: as §1
# [10] = molecular target: GlcNAc(b1-3)[GlcNAc(b1-6)]Gal(b1-4)GlcNAc
# Summary of the method: as §1
# [11] = molecular target: GlcNAc(b1-6)GalNAc
# Summary of the method: as §1
# [12] = molecular target: GlcNAc6S(b1-3)Gal(b1-4)GlcNAc
# Summary of the method: as §1
# [13] = molecular target: Man(a1-2)Man(a1-6)[Man(a1-3)]Man(a1-6)[Man(a1-2)Man(a1-2)Man(a1-3)]Man
# Summary of the method: as §1
# [14] = molecular target: Man(a1-3)[Man(a1-6)]Man
# Summary of the method: as §1
# [15] = molecular target: Man(a1-3)[Man(a1-6)]Man(a1-6)[Man(a1-2)Man(a1-3)]Man(b1-4)GlcNAc(b1-4)GlcNAc
# Summary of the method: as §1
# [16] = molecular target: Neu5Ac(a2-3)Gal(b1-3)GlcNAc(b1-2)Man(a1-3)[GlcNAc(b1-4)][Neu5Ac(a2-3)Gal(b1-3)GlcNAc(b1-2)Man(a1-6)]Man(b1-4)GlcNAc(b1-4)GlcNAc
# Summary of the method: as §1
# [17] = molecular target: Neu5Ac(a2-3)Gal(b1-3)GlcNAc(b1-4)Gal(b1-4)Glc
# Summary of the method: as §1
# [18] = molecular target: Neu5Ac(a2-3)Gal(b1-3)[Neu5Ac(a2-6)]GlcNAc(b1-3)[Fuc(a1-3)[Gal(b1-4)]GlcNAc(b1-6)]Gal(b1-4)Glc
# Summary of the method: as §1
# [19] = molecular target: Neu5Ac(a2-3)Gal(b1-4)GlcNAc(b1-2)[Neu5Ac(a2-3)Gal(b1-4)GlcNAc(b1-6)]Man(a1-6)[Neu5Ac(a2-3)Gal(b1-4)GlcNAc(b1-2)Man(a1-3)]Man(b1-4)GlcNAc(b1-4)GlcNAc
# Summary of the method: as §1
# [20] = molecular target: Neu5Ac(a2-3)Gal(b1-4)GlcNAc(b1-3)Gal(b1-4)GlcNAc(b1-2)Man(a1-3)[Neu5Ac(a2-3)Gal(b1-4)GlcNAc(b1-3)Gal(b1-4)GlcNAc(b1-2)Man(a1-6)]Man(b1-4)GlcNAc(b1-4)GlcNAc
# Summary of the method: as §1
# [21] = molecular target: Neu5Ac(a2-3)Gal(b1-4)GlcNAc(b1-3)Gal(b1-4)GlcNAc(b1-3)Gal(b1-4)GlcNAc(b1-2)Man(a1-3)[Neu5Ac(a2-3)Gal(b1-4)GlcNAc(b1-3)Gal(b1-4)GlcNAc(b1-3)Gal(b1-4)GlcNAc(b1-2)Man(a1-6)]GalNAc
# Summary of the method: as §1
# [22] = molecular target: Neu5Ac(a2-3)Gal(b1-4)GlcNAc(b1-3)Gal(b1-4)GlcNAc(b1-3)GalNAc
# Summary of the method: as §1
# [23] = molecular target: Neu5Ac(a2-3)Gal6S(b1-4)[Fuc(a1-3)]GlcNAc
# Summary of the method: as §1
# [24] = molecular target: Neu5Ac(a2-6)Gal(b1-4)GlcNAc(b1-2)Man(a1-3)[Gal(b1-4)GlcNAc(b1-2)Man(a1-6)]Man(b1-4)GlcNAc(b1-4)GlcNAc
# Summary of the method: as §1
# [25] = molecular target: Neu5Ac(a2-6)Gal(b1-4)GlcNAc(b1-2)Man(a1-3)[GlcNAc(b1-2)Man(a1-6)]Man(b1-4)GlcNAc(b1-4)GlcNAc
# Summary of the method: as §1
# [26] = molecular target: Neu5Ac(a2-6)Gal(b1-4)GlcNAc(b1-3)Gal(b1-4)GlcNAc(b1-3)Gal(b1-4)GlcNAc(b1-2)Man(a1-3)[Neu5Ac(a2-6)Gal(b1-4)GlcNAc(b1-3)Gal(b1-4)GlcNAc(b1-3)Gal(b1-4)GlcNAc(b1-2)Man(a1-6)]GalNAc
# Summary of the method: as §1
# [27] = molecular target: Neu5Ac(a2-6)Gal(b1-4)GlcNAc(b1-6)[Gal(b1-3)GlcNAc(b1-3)]Gal(b1-4)Glc
# Summary of the method: as §1
# [28] = molecular target: Neu5Ac(a2-8)Neu5Ac
# Summary of the method: as §1
# [29] = molecular target: Neu5Ac(a2-8)Neu5Ac(a2-3)[GalNAc(b1-4)]Gal(b1-4)Glc
# Summary of the method: as §1
binder,measurement,setting,value
FliC (Clostridium difficile) (protein) MRVNTNVSALIANNQMGRNVNGQSKSMEKLSSGVRIKRAADDAAGLAISEKMRAQIKGLDQAGRNVQDGISVVQTAEGSLEETGNILQRMRTLSLQSANEINNTEEREKIADELTQLKDEIERISSSTEFNGKKLLDGTSSTIRLQVGASYGTNVSGTSNNNNEIKIQLVNTASIMASAGITTASIGSMKAGGTTGTDAAKTMVSSLDAALKSLNSSRAKLGAQQNRLESTQNNLNNTLENVTAAESRIRDTDVASEMVNLSKMNILVQASQSMLAQANQQPQGVLQLLG,glycan array binding signal (z-score),[1],-0.175
same,glycan array binding signal (z-score),[2],0.047
same,glycan array binding signal (z-score),[3],1.72
same,glycan array binding signal (z-score),[4],0.947
same,glycan array binding signal (z-score),[5],0.458
same,glycan array binding signal (z-score),[6],3
same,glycan array binding signal (z-score),[7],0.372
same,glycan array binding signal (z-score),[8],-0.149
same,glycan array binding signal (z-score),[9],-0.369
same,glycan array binding signal (z-score),[10],-0.057
same,glycan array binding signal (z-score),[11],-0.08
same,glycan array binding signal (z-score),[12],0.071
same,glycan array binding signal (z-score),[13],0.153
same,glycan array binding signal (z-score),[14],-0.471
same,glycan array binding signal (z-score),[15],3.18
same,glycan array binding signal (z-score),[16],0.514
same,glycan array binding signal (z-score),[17],0.17
same,glycan array binding signal (z-score),[18],-0.645
same,glycan array binding signal (z-score),[19],-0.275
same,glycan array binding signal (z-score),[20],1.02
same,glycan array binding signal (z-score),[21],6.63
same,glycan array binding signal (z-score),[22],-0.31
same,glycan array binding signal (z-score),[23],-0.433
same,glycan array binding signal (z-score),[24],-0.515
same,glycan array binding signal (z-score),[25],0.511
same,glycan array binding signal (z-score),[26],2.32
same,glycan array binding signal (z-score),[27],-0.577
same,glycan array binding signal (z-score),[28],-0.234
same,glycan array binding signal (z-score),[29],-0.626
